Rows were chosen to be rich in hits. Some 6.6% of all compounds tested hit in one or more screens of this group.
Mtb FBA inh: Mtb fructose-bisphosphate aldolase inhibition | P9WQA3 | inhibition, % at 1 µM | actives 2.3% (n = 360,000) | purified M. tuberculosis FBA, fluorescence read-out; in the data active means inhibition above about 27%;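 further: 0% = vehicle and 100% = reference inhibitor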
Target sequence (P9WQA3 whole entry, looked up): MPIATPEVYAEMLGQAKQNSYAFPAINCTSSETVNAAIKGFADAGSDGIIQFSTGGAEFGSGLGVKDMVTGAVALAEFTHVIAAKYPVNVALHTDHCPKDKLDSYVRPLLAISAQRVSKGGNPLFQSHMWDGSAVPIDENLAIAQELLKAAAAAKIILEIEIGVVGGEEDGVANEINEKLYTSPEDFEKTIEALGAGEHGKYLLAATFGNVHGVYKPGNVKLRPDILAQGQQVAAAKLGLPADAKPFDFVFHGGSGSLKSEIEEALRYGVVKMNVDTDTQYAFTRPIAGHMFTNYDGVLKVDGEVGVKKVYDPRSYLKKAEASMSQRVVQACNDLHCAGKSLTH
BoNT-F LC inh: blocks Botulinum neurotoxin F light chain protease | AID 588497 | Multiplex microsphere protease cleavage assay, flow cytometry | actives 0.22% (n = 360,000) | inhibition, % at 10 µM; in the data active means inhibition above about 35%, passing the limit was not always enough; inconclusive means no clear call, values can overlap the other calls; further: plate controls were buffer without enzyme for full effect and enzyme alone for no effect
BoNT A protease: BoNT A light chain protease inhibition; actives 0.17% (n = 360,000); multiplex microsphere protease substrate cleavage, flow cytometry; inhibition, % at 10 µM; further: plate controls were buffer without enzyme for full effect and enzyme alone for no effect
Autofluor counter: counter-screen for toxin protease inhibitors: compound fluorescence; compound autofluorescence counterscreen, microsphere flow cytometry; hits give high values; fluorescence intensity (no concentration beside the values); actives 3.1% (n = 360,000); in the data active means fluorescence intensity above about 16000; inconclusive means no clear call, values can overlap the other calls
GDH-TPI inh: GDH-TPI coupled enzyme inhibition counter-screen; actives 1.2% (n = 360,000); inhibition, % at 4.8 µM; AID 588335; GDH-TPI coupled enzyme counterscreen, NADH absorbance; in the data active means inhibition above about 30%;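 further: 0% = DMSO wells and 100% = wells lacking the enzyme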
Anthrax LF prot: blocks Bacillus anthracis lethal factor protease; P15917; multiplex microsphere protease cleavage assay, LF; inhibition, % at 10 µM; actives 0.12% (n = 360,000); further: plate controls were buffer without enzyme for full effect and enzyme alone for no effect
Numbers without * were called inactive. Unless noted, no stated cut-off is given here; in the data, active means inhibition above about 30%; inconclusive means no clear call, values can overlap the other calls; inactive means below that.

Screening CC(=O)Nc1ccc(NS(=O)(=O)C(F)(F)F)cc1 returned Mtb FBA inh -4.3, BoNT-F LC inh -0.2, BoNT A protease inconclusive, Autofluor counter 19728*, GDH-TPI inh -12.6 and Anthrax LF prot 1.2.
Cc1cc(=O)oc2c(C(=O)/C=C/c3ccccc3)c(O)ccc12 was read as Mtb FBA inh 7.6, BoNT-F LC inh 6.7, BoNT A protease 0.3, Autofluor counter 2729, GDH-TPI inh 1.7 and Anthrax LF prot 1.3.
CCOC(CNC(=O)c1cc2c(=O)n(CC)c3ccccc3c2s1)OCC was read as Mtb FBA inh 18.2, BoNT-F LC inh -3.5, BoNT A protease -2.4, Autofluor counter 3809, GDH-TPI inh 19.3 and Anthrax LF prot 1.5.
`O=C(OCCc1cc2ccccc2c(=O)o1)c1ccc(C(F)(F)F)cc1` gave Mtb FBA inh 2.3, BoNT-F LC inh 4.0, BoNT A protease -0.1, Autofluor counter 4065, GDH-TPI inh 2.6 and Anthrax LF prot -8.9.
Screening CN(C)/C=C1\N=C(c2ccc3c(c2)OCO3)OC1=O returned Mtb FBA inh 6.2, BoNT-F LC inh -4.9, BoNT A protease -0.1, Autofluor counter 2939, GDH-TPI inh 53.4* and Anthrax LF prot -1.8.
Cc1ccc(S(=O)(=O)NCCC(=O)NCc2cccnc2)cc1 was read as Mtb FBA inh -0.7, BoNT-F LC inh -1.9, BoNT A protease 0.7, Autofluor counter 5368, GDH-TPI inh 2.1 and Anthrax LF prot -9.9.
CCOC(=O)Nc1ccc2c(COC(=O)C(NS(=O)(=O)c3ccc(Cl)cc3)C(C)O)cc(=O)oc2c1 (stereo not drawn) was read as Mtb FBA inh active, BoNT-F LC inh -3.1, BoNT A protease -0.3, Autofluor counter 3753, GDH-TPI inh 27.2 and Anthrax LF prot -8.7.
Screening CC1Cc2ccccc2N1CC(=O)Nc1ccc2c(c1)OCO2 (stereo not drawn) returned Mtb FBA inh 0.5, BoNT-F LC inh 2.3, BoNT A protease 11.3, Autofluor counter 20865*, GDH-TPI inh 4.2 and Anthrax LF prot 8.3.
`Oc1ccc(Cl)cc1CNCc1cccc2ccccc12` gave Mtb FBA inh 0.2, BoNT-F LC inh -12.4, BoNT A protease -0.5, Autofluor counter 3742, GDH-TPI inh -0.5 and Anthrax LF prot -5.6.
Screening COC(=O)c1ccc(CNC(=O)COC(=O)/C=C/c2ccc(O)c(OC)c2)cc1 returned Mtb FBA inh 3.6, BoNT-F LC inh -8.2, BoNT A protease -0.8, Autofluor counter 4307, GDH-TPI inh 19.0 and Anthrax LF prot -7.3.
For O=C(N/N=C/c1ccc[nH]1)c1c[nH]c2ccccc12 the results were Mtb FBA inh 2.4, BoNT-F LC inh 10.6, BoNT A protease 6.4, Autofluor counter 4328, GDH-TPI inh 32.2* and Anthrax LF prot -1.9.
For COc1cc(NS(=O)(=O)c2ccc(NC(=O)c3ccc(C)o3)cc2)nc(OC)n1 the results were Mtb FBA inh -1.8, BoNT-F LC inh 18.7, BoNT A protease inconclusive, Autofluor counter 16150*, GDH-TPI inh -6.4 and Anthrax LF prot -7.9.
For FC(F)(F)c1cnc(Sc2nc3nccc(-c4ccc(Cl)cc4)n3n2)c(Cl)c1 the results were Mtb FBA inh 2.3, BoNT-F LC inh -2.3, BoNT A protease 0.1, Autofluor counter 20640*, GDH-TPI inh -4.2 and Anthrax LF prot 0.2.
`Clc1ccc(-c2nnsc2SCc2ccccc2)cc1` gave Mtb FBA inh 0.7, BoNT-F LC inh -6.7, BoNT A protease -2.0, Autofluor counter 22947*, GDH-TPI inh -4.8 and Anthrax LF prot -2.1.
Screening Cc1nc2c(C)cccn2c(=O)c1NC(=O)c1ccco1 returned Mtb FBA inh -0.7, BoNT-F LC inh 4.1, BoNT A protease 2.8, Autofluor counter 4861, GDH-TPI inh 14.1 and Anthrax LF prot 0.6.
For CCOc1cc(S(=O)(=O)NCCc2cccc(C)c2)c(OCC)cc1-n1cnnn1 the results were Mtb FBA inh 40.5*, BoNT-F LC inh -1.7, BoNT A protease 1.1, Autofluor counter 9000, GDH-TPI inh -0.9 and Anthrax LF prot -4.1.
CC(=O)Cc1nsc(NC(=O)c2ccc(-c3cc(Cl)ccc3Cl)o2)n1 was read as Mtb FBA inh 10.5, BoNT-F LC inh -5.9, BoNT A protease -1.4, Autofluor counter 3480, GDH-TPI inh 45.9* and Anthrax LF prot -1.7.
For C=C(C)c1ccc(C(C)(C)NC(=O)N(Cc2ccccc2)Cc2ccco2)cc1 the results were Mtb FBA inh -3.1, BoNT-F LC inh -1.1, BoNT A protease inconclusive, Autofluor counter 22989*, GDH-TPI inh 3.5 and Anthrax LF prot -2.0.
Screening CCc1ccc(C(=O)COC(=O)CCc2nc3ccccc3c(=O)[nH]2)cc1 returned Mtb FBA inh -0.1, BoNT-F LC inh -1.7, BoNT A protease -0.5, Autofluor counter 2577, GDH-TPI inh 4.4 and Anthrax LF prot 1.8.
For CN1CCN(c2c(F)cc3c(=O)c(C(=O)O)cn4c3c2OCN4C)CC1 the results were Mtb FBA inh 22.8, BoNT-F LC inh -5.1, BoNT A protease -0.2, Autofluor counter 5243, GDH-TPI inh 7.2 and Anthrax LF prot -1.8.
`COc1ccc(C(=O)N2CCN(c3nc4cc(C)cc(C)c4cc3C#N)CC2)cc1` gave Mtb FBA inh 11.3, BoNT-F LC inh -2.4, BoNT A protease 2.4, Autofluor counter 3783, GDH-TPI inh -0.9 and Anthrax LF prot 0.2.
O=C(O)/C=C/C(=O)NNC(=O)c1ccccc1Br was read as Mtb FBA inh -0.5, BoNT-F LC inh 6.2, BoNT A protease 4.7, Autofluor counter 20690*, GDH-TPI inh -3.1 and Anthrax LF prot -15.8.
Screening COc1cccc(C(=O)OCC(=O)N2CCC(Cc3ccccc3)CC2)c1OC returned Mtb FBA inh 2.2, BoNT-F LC inh 1.3, BoNT A protease 1.5, Autofluor counter 3709, GDH-TPI inh 14.4 and Anthrax LF prot 5.7.
Screening CC(C)NC(=O)N(C)C[C@@H]1OCc2cn(nn2)CCCC(=O)N([C@H](C)CO)C[C@H]1C returned Mtb FBA inh -2.5, BoNT-F LC inh 0.0, BoNT A protease 0.1, Autofluor counter 3470, GDH-TPI inh 2.4 and Anthrax LF prot -2.7.
`O=C(O)c1ccc(Nc2nc(-c3ccccc3)nc3ccccc23)cc1` gave Mtb FBA inh 8.4, BoNT-F LC inh 8.0, BoNT A protease -0.5, Autofluor counter 3480, GDH-TPI inh 46.6* and Anthrax LF prot -3.4.
For Cc1cccc(NC(=O)c2ccc(NS(=O)(=O)c3cccc4cccnc34)cc2)c1 the results were Mtb FBA inh 4.8, BoNT-F LC inh inconclusive, BoNT A protease -2.8, Autofluor counter 4620, GDH-TPI inh -12.7 and Anthrax LF prot 15.2.
For CCOc1ccccc1-n1c(CN2CCN(C(=O)c3ccco3)CC2)nc2ccccc2c1=O the results were Mtb FBA inh 3.1, BoNT-F LC inh -3.3, BoNT A protease -1.3, Autofluor counter 23399*, GDH-TPI inh 0.4 and Anthrax LF prot -2.7.
O=C(O)CCn1nnc(-c2cccs2)n1 was read as Mtb FBA inh 2.2 and GDH-TPI inh 5.7.
For CN(C)CCC(=O)N1C/C(=C/c2ccccc2)C(=O)/C(=C\c2ccccc2)C1 the results were Mtb FBA inh 0.7, BoNT-F LC inh -6.8, BoNT A protease 0.1, Autofluor counter 4204, GDH-TPI inh 35.3* and Anthrax LF prot 5.5.
